Several values for one entry are separate records, joined by “and”; a condition that tells them apart may be missing. Equal entries are not always repeated. This is part of a sample that, as a whole, favours compounds with a hit. Of some 83,000 tested, about 20% had one in any assay.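 Values shown are percent growth following 48 h exposure of cells in 96-well plates to a single concentration of compound; below 10 was considered active.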 Activity calls are given as the source filed them.
Columns and labels:
Assay in all cases: NCI-60 one-dose screen, 48 h (100 = growth as untreated, 0 = no growth, -100 = all killed)
DU-145 prostate = system: DU-145 prostate
K-562 leukemia = system: K-562 leukemia
MALME-3M melanoma = system: MALME-3M melanoma
MDA-MB-231 breast = system: MDA-MB-231 breast
RXF 393 renal = system: RXF 393 renal
SF-268 CNS = system: SF-268 CNS
SF-295 CNS = system: SF-295 CNS
SF-539 CNS = system: SF-539 CNS
UACC-257 melanoma = system: UACC-257 melanoma
M14 melanoma = system: M14 melanoma
HCT-15 colon = system: HCT-15 colon
HT29 colon = conditions: 10 µM unless noted
SNB-75 CNS = conditions: 10 µM unless noted
SNB-19 CNS = system: SNB-19 CNS
U251 CNS = conditions: 10 µM unless noted
PC-3 prostate = system: PC-3 prostate
SK-MEL-5 melanoma = system: SK-MEL-5 melanoma
UACC-62 melanoma = system: UACC-62 melanoma
LOX IMVI melanoma = system: LOX IMVI melanoma
SK-MEL-28 melanoma = system: SK-MEL-28 melanoma

Measured: growth

O=C(c1ccc(Cl)cc1)C(NCCO)c1ccc(Cl)cc1 (stereo not drawn)
inactive: DU-145 prostate; 10 µM unless noted 108% and 109% | K-562 leukemia; 10 µM unless noted 90.3% and 105% | MALME-3M melanoma; 10 µM unless noted 90.2% and 102% | MDA-MB-231 breast; 10 µM unless noted 96.3% and 97.8% | RXF 393 renal; 10 µM unless noted 94.9% and 108% | SF-268 CNS; 10 µM unless noted 99% and 85.8% | SF-295 CNS; 10 µM unless noted 96.8% and 103% | SF-539 CNS; 10 µM unless noted 114% and 103% | UACC-257 melanoma; 10 µM unless noted 100% and 101% | M14 melanoma; 10 µM unless noted 101% and 104% | HCT-15 colon; 10 µM unless noted 99.7% and 99% | HT29 colon 109% and 92.2% | SNB-75 CNS 90.1% and 81.8% | SNB-19 CNS; 10 µM unless noted 101% and 97.6% | U251 CNS 95.9% and 102% | PC-3 prostate; 10 µM unless noted 81.9% and 84.4% | SK-MEL-5 melanoma; 10 µM unless noted 91.9% and 105% | UACC-62 melanoma; 10 µM unless noted 85.3% and 79.9% | LOX IMVI melanoma; 10 µM unless noted 94.8% and 96.1% | SK-MEL-28 melanoma; 10 µM unless noted 111% and 105%

CNC(=O)c1cc(Oc2ccc(CC(=O)Nc3cc(C(C)(C)C)nn3C)cc2)ccn1
inactive: DU-145 prostate; 1 µM 91.6% | DU-145 prostate; 10 µM 76.3% | DU-145 prostate; 30 µM 103% | K-562 leukemia; 1 µM 41.9% | K-562 leukemia; 10 µM 33.9% | K-562 leukemia; 30 µM 28.3% | MALME-3M melanoma; 1 µM 60.5% | MALME-3M melanoma; 10 µM 61.4% | MALME-3M melanoma; 30 µM 66% | MDA-MB-231 breast; 1 µM 78.6% | MDA-MB-231 breast; 10 µM 69.1% | MDA-MB-231 breast; 30 µM 71.9% | RXF 393 renal; 1 µM 98.3% | RXF 393 renal; 10 µM 79.9% | SF-268 CNS; 1 µM 86.9% | SF-268 CNS; 10 µM 70.9% | SF-268 CNS; 30 µM 98.7% | SF-295 CNS; 1 µM 58.1% | SF-295 CNS; 10 µM 37.1% | SF-295 CNS; 30 µM 33.9% | SF-539 CNS; 1 µM 67.1% | SF-539 CNS; 10 µM 66.7% | SF-539 CNS; 30 µM 69.2% | UACC-257 melanoma; 1 µM 60.5% | UACC-257 melanoma; 10 µM 55.7% | UACC-257 melanoma; 30 µM 47.7% | M14 melanoma; 1 µM 96.5% | M14 melanoma; 10 µM 88% | HCT-15 colon; 1 µM 92.7% | HCT-15 colon; 10 µM 83.1% | HCT-15 colon; 30 µM 70.5% | SNB-19 CNS; 1 µM 71.4% | SNB-19 CNS; 10 µM 65.3% | SNB-19 CNS; 30 µM 81.3% | PC-3 prostate; 1 µM 77.9% | PC-3 prostate; 10 µM 77.1% | PC-3 prostate; 30 µM 85.5% | SK-MEL-5 melanoma; 1 µM 22.8% | SK-MEL-5 melanoma; 10 µM 30.8% | UACC-62 melanoma; 1 µM 62.2% | UACC-62 melanoma; 10 µM 42% | UACC-62 melanoma; 30 µM 56.3% | LOX IMVI melanoma; 1 µM 76.6% | LOX IMVI melanoma; 10 µM 48.9% | LOX IMVI melanoma; 30 µM 56.2% | SK-MEL-28 melanoma; 1 µM 81.7% | SK-MEL-28 melanoma; 10 µM 83.8% | SK-MEL-28 melanoma; 30 µM 89.9%

C1CCCCNCCC1
inactive: DU-145 prostate; 10 µM unless noted 118% | K-562 leukemia; 10 µM unless noted 104% | MALME-3M melanoma; 10 µM unless noted 106% | MDA-MB-231 breast; 10 µM unless noted 101% | RXF 393 renal; 10 µM unless noted 103% | SF-268 CNS; 10 µM unless noted 109% | SF-295 CNS; 10 µM unless noted 104% | SF-539 CNS; 10 µM unless noted 113% | UACC-257 melanoma; 10 µM unless noted 100% | M14 melanoma; 10 µM unless noted 105% | HCT-15 colon; 10 µM unless noted 113% | HT29 colon 95.1% | SNB-75 CNS 99.5% | SNB-19 CNS; 10 µM unless noted 110% | U251 CNS 103% | PC-3 prostate; 10 µM unless noted 101% | SK-MEL-5 melanoma; 10 µM unless noted 109% | UACC-62 melanoma; 10 µM unless noted 103% | LOX IMVI melanoma; 10 µM unless noted 111% | SK-MEL-28 melanoma; 10 µM unless noted 109%

CNC(=O)c1ccc(C)c(-n2c(C)cc(OCc3ccc(F)cc3F)c(Br)c2=O)c1
inactive: DU-145 prostate; 10 µM unless noted 91.6% and 95.9% | K-562 leukemia; 10 µM unless noted 43% and 80.7% | MALME-3M melanoma; 10 µM unless noted 98.9% and 95.9% | MDA-MB-231 breast; 10 µM unless noted 88.8% and 93.1% | RXF 393 renal; 10 µM unless noted 87.7% | SF-268 CNS; 10 µM unless noted 81.6% and 84.2% | SF-295 CNS; 10 µM unless noted 68.9% and 78.3% | SF-539 CNS; 10 µM unless noted 89.5% and 88.2% | UACC-257 melanoma; 10 µM unless noted 70.5% | M14 melanoma; 10 µM unless noted 76.6% and 98.4% | HCT-15 colon; 10 µM unless noted 91% and 97.1% | HT29 colon 56.4% and 76.5% | SNB-75 CNS 63.3% and 86.1% | SNB-19 CNS; 10 µM unless noted 75.8% and 91.1% | U251 CNS 80.1% and 78.6% | PC-3 prostate; 10 µM unless noted 74.8% and 66.5% | SK-MEL-5 melanoma; 10 µM unless noted 56.4% and 87.9% | UACC-62 melanoma; 10 µM unless noted 56.5% and 73.4% | LOX IMVI melanoma; 10 µM unless noted 83.2% and 93.6% | SK-MEL-28 melanoma; 10 µM unless noted 104% and 97.9%

Cc1nn(-c2ccc(Cl)cc2)c2ncnc(N/N=C/c3ccccc3O)c12
13.5% (inactive) and -37.1% (active): UACC-62 melanoma; 10 µM unless noted
35.1% (inactive) and 7.4% (active): LOX IMVI melanoma; 10 µM unless noted
48.7% (inactive) and 0.643% (active): MALME-3M melanoma; 10 µM unless noted
active: SF-268 CNS; 10 µM unless noted 9.67% and 7.69% | UACC-257 melanoma; 10 µM unless noted -3.7% and 9.92% | M14 melanoma; 10 µM unless noted 0.303% | SK-MEL-5 melanoma; 10 µM unless noted -62.4% and -60.4%
14% (inactive) and 4.62% (active): SF-539 CNS; 10 µM unless noted
-15.1% (active) and 35.9% (inactive): SNB-75 CNS
inactive: DU-145 prostate; 10 µM unless noted 19.1% and 21% | K-562 leukemia; 10 µM unless noted 18.5% and 14.7% | MDA-MB-231 breast; 10 µM unless noted 32.6% and 32.4% | RXF 393 renal; 10 µM unless noted 25.7% and 14.5% | SF-295 CNS; 10 µM unless noted 24.5% and 10% | HCT-15 colon; 10 µM unless noted 31.9% and 27.1% | HT29 colon 20.1% and 31.1% | SNB-19 CNS; 10 µM unless noted 29.6% and 23.7% | U251 CNS 13% and 11.8% | PC-3 prostate; 10 µM unless noted 41.6% and 28.1% | SK-MEL-28 melanoma; 10 µM unless noted 25.2% and 14.5%

COc1cc2nc(N3CCN(C(=O)C4COc5ccccc5O4)CC3)nc(N)c2cc1OC (stereo not drawn)
inactive: DU-145 prostate; 10 µM unless noted 102% and 106% | K-562 leukemia; 10 µM unless noted 93.3% and 96.7% | MALME-3M melanoma; 10 µM unless noted 113% and 83.2% and 95.6% | MDA-MB-231 breast; 10 µM unless noted 76.3% and 86.2% and 100% | RXF 393 renal; 10 µM unless noted 86.4% and 83.4% and 109% | SF-268 CNS; 10 µM unless noted 100% and 89.5% and 98.6% | SF-295 CNS; 10 µM unless noted 108% and 71.1% and 101% | SF-539 CNS; 10 µM unless noted 115% and 89.9% and 102% | UACC-257 melanoma; 10 µM unless noted 101% and 106% | M14 melanoma; 10 µM unless noted 104% and 96.4% and 96.3% | HCT-15 colon; 10 µM unless noted 108% and 97.5% and 105% | HT29 colon 71.4% and 93.9% | SNB-75 CNS 71.3% and 76.9% and 92.7% | SNB-19 CNS; 10 µM unless noted 99.7% and 96% and 101% | U251 CNS 91.8% and 86.8% and 99.1% | PC-3 prostate; 10 µM unless noted 91.7% and 93.1% and 110% | SK-MEL-5 melanoma; 10 µM unless noted 92.2% and 86.6% and 101% | UACC-62 melanoma; 10 µM unless noted 102% and 101% and 103% | LOX IMVI melanoma; 10 µM unless noted 88% and 94.2% and 98.7% | SK-MEL-28 melanoma; 10 µM unless noted 99.9% and 102% and 107%

Cc1cc(O)c(C(C)C)cc1N
inactive: DU-145 prostate; 10 µM unless noted 115% and 116% | K-562 leukemia; 10 µM unless noted 113% and 101% | MALME-3M melanoma; 10 µM unless noted 113% and 112% | MDA-MB-231 breast; 10 µM unless noted 103% and 92.3% | RXF 393 renal; 10 µM unless noted 119% and 115% | SF-268 CNS; 10 µM unless noted 102% and 120% | SF-295 CNS; 10 µM unless noted 104% and 99% | SF-539 CNS; 10 µM unless noted 101% and 95.6% | UACC-257 melanoma; 10 µM unless noted 107% and 111% | M14 melanoma; 10 µM unless noted 108% and 112% | HCT-15 colon; 10 µM unless noted 101% and 104% | HT29 colon 101% and 116% | SNB-75 CNS 79% and 97% | SNB-19 CNS; 10 µM unless noted 117% | U251 CNS 104% and 103% | PC-3 prostate; 10 µM unless noted 106% and 98.4% | SK-MEL-5 melanoma; 10 µM unless noted 106% and 98.9% | UACC-62 melanoma; 10 µM unless noted 97.5% and 111% | LOX IMVI melanoma; 10 µM unless noted 98.1% and 94.7% | SK-MEL-28 melanoma; 10 µM unless noted 113% and 111%

CCN(CC)CCOc1ccc(/C=N/Nc2nc3c([nH]2)c(=O)n(C)c(=O)n3C)cc1
inactive: DU-145 prostate; 10 µM unless noted 115% and 108% | K-562 leukemia; 10 µM unless noted 109% and 103% | MALME-3M melanoma; 10 µM unless noted 96.6% and 82.1% | MDA-MB-231 breast; 10 µM unless noted 103% and 87.4% | RXF 393 renal; 10 µM unless noted 114% and 122% | SF-268 CNS; 10 µM unless noted 111% and 102% | SF-295 CNS; 10 µM unless noted 113% and 98.7% | SF-539 CNS; 10 µM unless noted 97.2% and 95.5% | UACC-257 melanoma; 10 µM unless noted 102% and 108% | M14 melanoma; 10 µM unless noted 96.7% and 97.6% | HCT-15 colon; 10 µM unless noted 97.2% and 103% | HT29 colon 99.9% and 91.4% | SNB-75 CNS 88.4% and 90.3% | SNB-19 CNS; 10 µM unless noted 98.5% and 102% | U251 CNS 98.6% and 113% | PC-3 prostate; 10 µM unless noted 99.4% and 88.5% | SK-MEL-5 melanoma; 10 µM unless noted 102% and 107% | UACC-62 melanoma; 10 µM unless noted 94.2% and 99.8% | LOX IMVI melanoma; 10 µM unless noted 104% and 92.3% | SK-MEL-28 melanoma; 10 µM unless noted 115% and 112%

— PubChem BioAssay (NCI)
